# Screening results from PubChem BioAssay.
# AHR activator: activates the human aryl hydrocarbon receptor; actives 2.5% (n = 320,000); AHR-responsive luciferase reporter cells, luminescence; activation, % at 5 µM; in the data active = activation above about 47%;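 also: 0% = vehicle wells and 100% = reference agonist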
# ADAM10 inh: inhibits human ADAM10 | recombinant ADAM10, EDANS/DABCYL FRET peptide cleavage, 3 h | actives 0.62% (n = 370,000) | inhibition, % at 7 µM | AID 720582;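 active = inhibition above a per-campaign cutoff equal to the mean of compounds falling between control-based bounds plus 3 SD, cut at about 20% in these data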;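 also: 0% = DMSO wells while the 100% control is not disclosed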
# Target sequence (O14672 214-748 limits assumed): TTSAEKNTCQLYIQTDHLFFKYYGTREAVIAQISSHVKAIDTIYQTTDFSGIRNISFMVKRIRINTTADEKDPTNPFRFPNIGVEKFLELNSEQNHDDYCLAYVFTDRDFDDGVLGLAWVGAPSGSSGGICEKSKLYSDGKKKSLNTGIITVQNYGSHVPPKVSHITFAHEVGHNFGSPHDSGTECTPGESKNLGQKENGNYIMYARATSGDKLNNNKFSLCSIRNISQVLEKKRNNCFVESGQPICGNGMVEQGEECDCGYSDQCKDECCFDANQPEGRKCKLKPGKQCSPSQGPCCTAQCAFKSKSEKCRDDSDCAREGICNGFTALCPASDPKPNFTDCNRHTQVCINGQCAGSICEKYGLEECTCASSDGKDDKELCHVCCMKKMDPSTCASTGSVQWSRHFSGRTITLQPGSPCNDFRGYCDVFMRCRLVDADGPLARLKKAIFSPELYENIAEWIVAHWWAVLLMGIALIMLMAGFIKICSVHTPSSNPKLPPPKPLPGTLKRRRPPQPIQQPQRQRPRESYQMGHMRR
# rCAG RNA binder: r(CAG) repeat RNA binding | AID 651821 | TO-PRO-1 dye displacement fluorescence | actives 1.3% (n = 370,000) | inhibition, % at 3 µM;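 active = inhibition above the plate cutoff, the mean of all test compounds on that plate plus 3 SD, cut at about 35% in these data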;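 also: 0% = DMSO alone and 100% = 100 µM mitoxantrone as full dye displacement; higher means more dye released from RNA so lower well fluorescence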
# GRIN3A LBD mod: modulators (binders) of human NR3A ligand-binding domain | actives 2.5% (n = 340,000) | Tm shift relative to glycine control, % at 25 µM | NR3A LBD differential scanning fluorimetry, Tm shift; 0% = protein alone, 100% = glycine-bound protein;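 active = melting temperature shift of at least 10% of the positive control shift, at one fixed dose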
# KLK7 zymogen act: activates the human kallikrein-7 zymogen | P49862 | purified proKLK7, EDANS-DABCYL substrate fluorescence; 100% is mature enzyme control, 0% vehicle | activation, % at 7 µM | actives 0.9% (n = 370,000) | AID 652039;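 active = activation above the mean of all tested compounds plus 3 SD, computed per campaign excluding outliers beyond control limits, cut at about 13% in these data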
# ADAM17 inh: ADAM17 inhibition, QFRET primary screen; inhibition, % at 6.95 µM; actives 0.83% (n = 370,000); recombinant ADAM17, EDANS/DABCYL FRET peptide cleavage; P78536; AID 720648;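 active = inhibition above the mean of compounds lying between control limits plus 3 SD, set per campaign, cut at about 8.5% in these data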;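 also: 0% = DMSO-only wells as the low control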
# rCAG binder conf: r(CAG) RNA repeat binding, confirmation; inhibition, % at 3 µM; AID 652065; shares compounds with rCAG RNA binder; actives 70% (n = 4,300); TO-PRO-1 dye displacement fluorescence;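 active = inhibition above a per-plate cutoff, the mean inhibition of sample wells plus 3 SD, cut at about 35% in these data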;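 also: loss of TO-PRO-1 fluorescence as compound displaces dye from 1x1 AA loop RNA; 0% = DMSO only wells and 100% = 100 µM mitoxantrone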
# DNA CAG counter: counter-screen for rCAG RNA binders: DNA CAG dye complex inhibitors; shares compounds with rCAG RNA binder; d(CAG) DNA oligo TO-PRO-1 dye displacement, fluorescence; inhibition, % at 3 µM; actives 94% (n = 4,300); AID 652068;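 active = inhibition above its plate's cutoff, the mean test-well inhibition plus 3 SD, cut at about 4.8% in these data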;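 also: 0% = DNA dye mix with DMSO and 100% = 100 µM mitoxantrone; hits displace the dye from DNA and so lower well fluorescence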
# ADAM10 confirm: human ADAM10 inhibition, confirmation; actives 1% (n = 2,100); shares compounds with ADAM10 inh; AID 743208; ADAM10 QFRET peptide cleavage, EDANS fluorescence; inhibition, % at 6.95 µM;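 active = inhibition above about 20% chosen separately for each screening run, limit read from the data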;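 also: 0% = DMSO wells and 100% = marimastat wells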
# ADAM17 counter: counter-screen for ADAM10 exosite inhibitors: inhibitors of human ADAM17. inhibition, % at 6.95 µM. shares compounds with ADAM10 inh. AID 743214. actives 0.5% (n = 2,100). ADAM17 QFRET peptide cleavage, EDANS fluorescence;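 active = mean triplicate inhibition above the solvent-only control wells' mean plus 3 SD, cut at about 12% in these data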;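 also: 0% = DMSO wells and 100% = marimastat wells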
# ADAM10 ctr: inhibits human ADAM10 in ADAM17 exosite counter-screen; shares compounds with ADAM17 inh; recombinant ADAM10, EDANS/DABCYL FRET peptide cleavage, 3 h; inhibition, % at 6.95 µM; actives 47% (n = 2,900);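 active = mean inhibition over the triplicate runs exceeds the activity threshold set in the earlier primary screen, cut at about 20% in these data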;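 also: 0% = DMSO wells and 100% = marimastat wells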
# ADAM17 confirm: confirmation of inhibitors of human ADAM17. shares compounds with ADAM17 inh. recombinant ADAM17, EDANS/DABCYL QFRET peptide cleavage. inhibition, % at 6.95 µM. actives 65% (n = 2,900);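 active = mean inhibition across replicates above the hit cutoff set in the primary screen, cut at about 8.5% in these data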;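 also: 0% = DMSO wells and 100% = marimastat wells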
# An asterisk follows results filed as active; x = no result given. Shown are actives, neighbours in structure and some others; about 7% of the full set was active somewhere.
SMILES,AHR activator,ADAM10 inh,rCAG RNA binder,GRIN3A LBD mod,KLK7 zymogen act,ADAM17 inh,rCAG binder conf,DNA CAG counter,ADAM10 confirm,ADAM17 counter,ADAM10 ctr,ADAM17 confirm
COc1cc(/C=N/NC(=O)[C@H](Cc2c[nH]c3ccccc23)NC(=O)OCC(C)C)cc([N+](=O)[O-])c1O,4,32*,70*,-15,0,16*,48*,17*,5,0,13,7
O=C(NC(=S)Nc1ccc(S(=O)(=O)Nc2nccs2)cc1)c1ccc(F)c(F)c1,3,24*,63*,-6,0,11*,40*,12*,4,1,12,6
CCC(=O)Nc1cccc(C2=NOC3(C2)C[C@@H](C(N)=O)N(C(=O)c2ccccc2C(=O)c2ccccc2)C3)c1 (stereo not given in full),-1,-11,4,0,0,-5,x,x,x,x,x,x
CCOc1ccc(-n2c(SCC(=O)Nc3ccc(S(=O)(=O)Nc4nccs4)cc3)nnc2-c2ccc(C(C)(C)C)cc2)cc1,x,22*,60*,x,0,12*,55*,25*,12,3,40*,21*
COc1cc(/C=C2/SC(=S)N(Cc3ccccc3)C2=O)ccc1O,1,23*,55*,20*,0,12*,35*,18*,7,2,38*,22*
COc1ccc(C)cc1N(C(=O)COc1cccc(F)c1)c1nc2ccccc2s1,46,3,2,0,1,-3,x,x,x,x,x,x
O=c1cc(O)c2sc(Nc3ccc(Cl)c(F)c3)nc2[nH]1,2,-4,30,1,0,-5,x,x,x,x,x,x
Cc1ccc(SCc2cc(=O)c3c(=O)n(-c4ccccc4)[nH]c3[nH]2)cc1,0,2,62*,-3,0,10*,43*,17*,x,x,22*,14*
CCOc1ccc(Oc2ccc(NS(=O)(=O)c3cc(C(=O)O)ccc3Cl)cc2)cc1,1,-1,38*,-8,-1,14*,39*,11*,x,x,5,11*
COc1ccc(OC)c(NC(=O)COC(=O)CCc2ccc(S(=O)(=O)N3CCOCC3)cc2)c1,0,-2,2,0,0,-1,x,x,x,x,x,x
Cc1ccc2nsnc2c1NC(=O)COc1ccccc1,2,-10,2,4,1,-3,x,x,x,x,x,x
CCOC(=O)[C@H](CCc1ccccc1)N[C@@H](C)C(=O)N1Cc2cc(OC)c(OC)cc2C[C@H]1C(=O)O,x,-2,6,x,1,-1,x,x,x,x,x,x
CCOc1cc(/C=C/c2ccc3cccc([N+](=O)[O-])c3n2)cc(Cl)c1O,7,25*,41*,6,-1,15*,33,13*,0,1,11,5
COC(=O)[C@]12C[C@H](CC(=O)N3CCCC3)C(=O)N(Cc3ccco3)C1=C[C@H](C(C)(C)C)O[C@@H]2C,x,1,-2,x,1,-1,x,x,x,x,x,x
CC(C)(C)c1ccc(-c2nnc(SCC(=O)Nc3ccc(S(=O)(=O)Nc4nccs4)cc3)n2-c2ccc(Cl)cc2)cc1,x,27*,61*,x,0,13*,62*,26*,11,2,27*,16*
COC(=O)[C@]12C[C@H](CC(=O)N3CCCC3)C(=O)N(Cc3ccccc3)C1=C[C@H](C(C)C)O[C@@H]2C1CC1,x,1,-1,x,0,2,x,x,x,x,x,x
Cc1ccc(-n2c(SC/C=C/c3ccccc3)nnc2-c2ccco2)cc1,x,9,0,x,0,5,x,x,x,x,x,x
O=C(CSc1ccc(Br)c2cccc(Cl)c12)Nc1ccc(S(=O)(=O)Nc2nccs2)cc1,5,32*,77*,13*,0,16*,75*,43*,11,5,23*,14*
Cc1ccc(NC(=S)NNC(=O)CSc2nnc(SCc3cccc4ccccc34)s2)cc1,x,21*,52*,x,0,9.3*,51*,20*,5,1,26*,11*
Cc1ccc2nc(NC(=O)c3ccccc3F)sc2c1,1,-124,7,-5,6,-40,x,x,x,x,x,x
COc1ccc(Cn2cc(CN3[C@@H](c4ccccc4)COc4cc(Br)ccc4S3(=O)=O)nn2)cc1,x,5,3,x,0,3,x,x,x,x,x,x
CCOc1ccc(/C=C/C(=O)c2cc(Br)ccc(=O)c2O)cc1,7,8,61*,-18,0,11*,47*,22*,x,x,4,22*
COc1nccnc1NS(=O)(=O)c1ccc(NC(=S)NC(=O)/C=C/c2ccc(F)cc2)cc1,-4,24*,71*,-8,0,10*,59*,24*,-2,0,8,7
Nn1c(SCC(=O)NC2CCCCC2)nnc1-c1n[nH]c2c1CCC2,x,-8,4,x,0,0,x,x,x,x,x,x
CCN(CC)S(=O)(=O)c1cccc(NC(=O)COc2ccc(C#N)cc2OC)c1,1,7,4,-3,0,3,x,x,x,x,x,x
CCOc1cc(/C=N/O)cc(Br)c1OCC,-2,3,0,1,0,0,x,x,x,x,x,x
CC(OC(=O)c1cccc(S(=O)(=O)Nc2cccc(C(F)(F)F)c2)c1)C(=O)Nc1ccc2c(c1)OCCO2 (stereo not given),0,28*,37*,26*,2,9.2*,36*,8.0*,5,1,28*,14*
CCCn1nc([N+](=O)[O-])c(C(C#N)c2nc3ccccc3s2)c(Cl)c1=O (stereo not given),5,20,88*,6,0,8.6*,83*,46*,x,x,24*,18*
CC(C)C[C@H](NC(=O)c1cccs1)C(=O)N1CCC[C@H]1C(=O)NCc1ccccc1,x,-17,-2,x,1,-6,x,x,x,x,x,x
